The values that follow come from ChEMBL document CHEMBL2218924, “A broad activity screen in support of a chemogenomic map for kinase signalling research and drug discovery” (Biochem J, 2013).

Experiment [1] has as its target T1, Rhodopsin kinase GRK7 (Homo sapiens) (UniProt Q8WTQ7).
T1 sequence (whole entry): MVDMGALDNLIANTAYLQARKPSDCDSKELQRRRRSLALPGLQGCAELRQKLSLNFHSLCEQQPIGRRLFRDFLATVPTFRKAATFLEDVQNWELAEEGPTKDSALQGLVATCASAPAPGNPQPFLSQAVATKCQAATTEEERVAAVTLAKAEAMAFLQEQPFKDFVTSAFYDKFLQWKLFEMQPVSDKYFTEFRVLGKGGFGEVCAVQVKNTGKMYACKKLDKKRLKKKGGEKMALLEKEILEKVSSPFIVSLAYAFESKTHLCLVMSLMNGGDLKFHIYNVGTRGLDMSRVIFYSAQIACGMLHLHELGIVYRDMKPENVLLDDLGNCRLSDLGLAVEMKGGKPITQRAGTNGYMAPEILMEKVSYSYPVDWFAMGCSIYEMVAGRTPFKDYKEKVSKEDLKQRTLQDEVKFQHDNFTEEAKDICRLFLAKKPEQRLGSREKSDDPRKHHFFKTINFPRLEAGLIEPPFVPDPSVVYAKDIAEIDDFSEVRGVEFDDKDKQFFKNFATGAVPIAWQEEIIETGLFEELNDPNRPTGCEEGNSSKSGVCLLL
The settings on record: at 10 µM.

In experiment [2] the target is Glycogen synthase kinase-3 alpha (Homo sapiens) (UniProt P49840). The settings on record: at 1 µM.
The target is the same in experiment [3]. The settings on record: at 10 µM.
Experiment [4] concerns the target Glycogen synthase kinase-3 beta (Homo sapiens) (UniProt P49841). The note with it: at 1 µM.
Experiment [5] has the same target. The note with it: at 10 µM.
Experiment [6] addresses Homeodomain-interacting protein kinase 1 (Homo sapiens) (UniProt Q86Z02). The note with it: at 1 µM.
For experiment [7] the target is unchanged. The settings on record: at 10 µM.
In experiment [8] the target is Homeodomain-interacting protein kinase 2 (Homo sapiens) (UniProt Q9H2X6). The note with it: at 1 µM.
Experiment [9] shares this target. The settings on record: at 10 µM.
Experiment [10] addresses Homeodomain-interacting protein kinase 3 (Homo sapiens) (UniProt Q9H422). The note with it: at 1 µM.

Homeodomain-interacting protein kinase 3 (Homo sapiens), sequence (Q9H422 whole entry, looked up): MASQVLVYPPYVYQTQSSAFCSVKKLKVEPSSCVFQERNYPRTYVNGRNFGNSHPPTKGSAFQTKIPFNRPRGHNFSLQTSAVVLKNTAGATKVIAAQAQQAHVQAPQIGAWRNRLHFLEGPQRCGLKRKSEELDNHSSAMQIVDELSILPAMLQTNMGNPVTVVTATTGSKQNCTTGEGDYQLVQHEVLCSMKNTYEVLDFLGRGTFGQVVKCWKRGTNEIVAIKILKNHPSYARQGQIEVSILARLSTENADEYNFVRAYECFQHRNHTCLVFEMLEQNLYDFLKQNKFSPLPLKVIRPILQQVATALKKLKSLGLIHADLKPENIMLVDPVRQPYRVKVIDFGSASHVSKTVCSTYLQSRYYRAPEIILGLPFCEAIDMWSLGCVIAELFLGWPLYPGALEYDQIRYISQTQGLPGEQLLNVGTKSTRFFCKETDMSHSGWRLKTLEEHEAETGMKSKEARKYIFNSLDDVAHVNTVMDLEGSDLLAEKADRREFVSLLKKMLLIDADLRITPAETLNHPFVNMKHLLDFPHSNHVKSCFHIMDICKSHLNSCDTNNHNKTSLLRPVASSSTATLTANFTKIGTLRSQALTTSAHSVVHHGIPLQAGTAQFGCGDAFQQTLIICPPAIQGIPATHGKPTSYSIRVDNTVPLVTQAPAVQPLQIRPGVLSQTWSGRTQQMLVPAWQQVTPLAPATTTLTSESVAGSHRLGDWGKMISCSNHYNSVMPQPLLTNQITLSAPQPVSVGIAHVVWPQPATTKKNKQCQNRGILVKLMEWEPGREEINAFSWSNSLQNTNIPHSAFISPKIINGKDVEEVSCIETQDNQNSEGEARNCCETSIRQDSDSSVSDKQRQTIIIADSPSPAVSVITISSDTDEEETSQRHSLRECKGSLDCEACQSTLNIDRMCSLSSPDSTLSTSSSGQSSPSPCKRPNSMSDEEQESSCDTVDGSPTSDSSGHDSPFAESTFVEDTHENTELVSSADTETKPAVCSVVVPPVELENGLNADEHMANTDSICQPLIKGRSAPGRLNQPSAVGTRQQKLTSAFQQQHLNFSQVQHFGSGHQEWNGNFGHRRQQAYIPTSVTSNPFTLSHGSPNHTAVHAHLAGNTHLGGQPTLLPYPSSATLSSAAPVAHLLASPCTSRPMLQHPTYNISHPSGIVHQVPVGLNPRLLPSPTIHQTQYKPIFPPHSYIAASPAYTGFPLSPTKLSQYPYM
Glycogen synthase kinase-3 alpha (Homo sapiens), sequence (P49840 2-483 limits assumed): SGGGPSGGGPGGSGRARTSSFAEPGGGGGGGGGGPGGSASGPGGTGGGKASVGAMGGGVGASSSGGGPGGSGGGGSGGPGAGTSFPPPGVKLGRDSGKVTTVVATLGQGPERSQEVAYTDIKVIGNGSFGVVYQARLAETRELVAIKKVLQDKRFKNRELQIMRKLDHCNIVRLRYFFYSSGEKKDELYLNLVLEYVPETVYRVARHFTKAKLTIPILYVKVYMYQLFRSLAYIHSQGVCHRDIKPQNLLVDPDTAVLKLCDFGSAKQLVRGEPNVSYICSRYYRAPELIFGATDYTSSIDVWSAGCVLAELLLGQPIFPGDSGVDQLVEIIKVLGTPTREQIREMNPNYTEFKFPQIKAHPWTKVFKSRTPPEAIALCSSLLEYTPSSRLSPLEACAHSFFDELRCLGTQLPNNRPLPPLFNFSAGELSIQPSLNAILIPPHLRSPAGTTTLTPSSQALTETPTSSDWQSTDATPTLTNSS
Homeodomain-interacting protein kinase 1 (Homo sapiens), sequence (Q86Z02 whole entry, looked up): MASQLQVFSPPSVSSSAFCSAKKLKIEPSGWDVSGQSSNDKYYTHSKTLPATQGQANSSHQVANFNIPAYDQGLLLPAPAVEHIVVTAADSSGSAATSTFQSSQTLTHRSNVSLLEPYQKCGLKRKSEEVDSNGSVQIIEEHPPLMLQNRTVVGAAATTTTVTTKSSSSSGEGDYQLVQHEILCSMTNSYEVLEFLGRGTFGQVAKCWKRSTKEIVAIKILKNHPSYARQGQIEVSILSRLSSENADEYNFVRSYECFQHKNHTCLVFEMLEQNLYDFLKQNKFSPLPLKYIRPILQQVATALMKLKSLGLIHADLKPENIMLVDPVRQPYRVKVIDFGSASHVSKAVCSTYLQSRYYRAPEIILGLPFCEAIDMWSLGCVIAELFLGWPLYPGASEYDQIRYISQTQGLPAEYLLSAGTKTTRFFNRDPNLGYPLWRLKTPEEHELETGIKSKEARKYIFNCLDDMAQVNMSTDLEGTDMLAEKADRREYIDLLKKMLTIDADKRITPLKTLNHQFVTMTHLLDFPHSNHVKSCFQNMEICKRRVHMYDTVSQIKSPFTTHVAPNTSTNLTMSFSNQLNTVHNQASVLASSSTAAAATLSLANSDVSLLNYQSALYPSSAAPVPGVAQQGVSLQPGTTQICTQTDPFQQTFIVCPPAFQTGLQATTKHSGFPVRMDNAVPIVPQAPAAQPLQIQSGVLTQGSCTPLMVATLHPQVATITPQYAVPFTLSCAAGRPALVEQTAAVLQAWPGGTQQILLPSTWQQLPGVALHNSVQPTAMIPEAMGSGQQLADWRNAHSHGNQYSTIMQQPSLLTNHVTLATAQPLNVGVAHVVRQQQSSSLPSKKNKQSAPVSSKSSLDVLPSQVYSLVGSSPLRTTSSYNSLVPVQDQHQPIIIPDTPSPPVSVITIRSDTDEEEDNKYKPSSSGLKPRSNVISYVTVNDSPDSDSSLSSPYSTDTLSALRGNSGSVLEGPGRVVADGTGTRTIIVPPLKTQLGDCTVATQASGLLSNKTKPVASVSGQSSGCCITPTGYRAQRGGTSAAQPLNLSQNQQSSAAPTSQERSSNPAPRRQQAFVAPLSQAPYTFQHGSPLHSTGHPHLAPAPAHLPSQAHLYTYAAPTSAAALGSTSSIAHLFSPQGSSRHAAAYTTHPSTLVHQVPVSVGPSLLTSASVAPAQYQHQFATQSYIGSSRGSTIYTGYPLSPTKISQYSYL
Homeodomain-interacting protein kinase 2 (Homo sapiens), sequence (Q9H2X6 whole entry, looked up): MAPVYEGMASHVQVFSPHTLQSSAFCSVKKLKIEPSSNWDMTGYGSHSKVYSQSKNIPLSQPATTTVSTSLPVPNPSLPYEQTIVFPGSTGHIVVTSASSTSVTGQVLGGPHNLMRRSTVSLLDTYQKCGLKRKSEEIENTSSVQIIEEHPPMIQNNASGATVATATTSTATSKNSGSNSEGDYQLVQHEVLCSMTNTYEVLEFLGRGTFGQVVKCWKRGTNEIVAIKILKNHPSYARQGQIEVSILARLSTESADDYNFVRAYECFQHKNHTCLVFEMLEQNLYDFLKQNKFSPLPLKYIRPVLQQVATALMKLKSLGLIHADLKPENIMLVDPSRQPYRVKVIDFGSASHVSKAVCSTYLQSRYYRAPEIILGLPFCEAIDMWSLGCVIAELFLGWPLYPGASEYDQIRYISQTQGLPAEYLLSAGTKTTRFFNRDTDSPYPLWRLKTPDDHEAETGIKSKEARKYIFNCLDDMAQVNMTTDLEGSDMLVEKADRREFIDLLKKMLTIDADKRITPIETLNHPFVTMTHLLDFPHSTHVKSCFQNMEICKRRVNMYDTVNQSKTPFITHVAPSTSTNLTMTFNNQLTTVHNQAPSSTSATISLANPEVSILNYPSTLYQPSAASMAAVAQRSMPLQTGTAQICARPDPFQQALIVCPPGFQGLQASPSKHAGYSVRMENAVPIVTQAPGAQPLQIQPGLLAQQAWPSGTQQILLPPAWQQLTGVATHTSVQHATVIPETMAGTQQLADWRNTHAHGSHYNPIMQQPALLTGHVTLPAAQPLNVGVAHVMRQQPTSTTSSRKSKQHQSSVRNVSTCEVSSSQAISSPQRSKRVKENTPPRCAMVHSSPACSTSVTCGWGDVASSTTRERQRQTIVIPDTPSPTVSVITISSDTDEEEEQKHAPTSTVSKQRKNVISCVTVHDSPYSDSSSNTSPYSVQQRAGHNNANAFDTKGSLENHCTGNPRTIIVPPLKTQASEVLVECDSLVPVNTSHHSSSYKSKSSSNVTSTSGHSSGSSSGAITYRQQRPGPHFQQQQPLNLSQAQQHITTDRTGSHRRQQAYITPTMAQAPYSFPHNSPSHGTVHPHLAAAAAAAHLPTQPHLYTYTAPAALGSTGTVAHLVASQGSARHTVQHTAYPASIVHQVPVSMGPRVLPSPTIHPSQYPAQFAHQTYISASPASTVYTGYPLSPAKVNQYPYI
Glycogen synthase kinase-3 beta (Homo sapiens), sequence (P49841 whole entry, looked up): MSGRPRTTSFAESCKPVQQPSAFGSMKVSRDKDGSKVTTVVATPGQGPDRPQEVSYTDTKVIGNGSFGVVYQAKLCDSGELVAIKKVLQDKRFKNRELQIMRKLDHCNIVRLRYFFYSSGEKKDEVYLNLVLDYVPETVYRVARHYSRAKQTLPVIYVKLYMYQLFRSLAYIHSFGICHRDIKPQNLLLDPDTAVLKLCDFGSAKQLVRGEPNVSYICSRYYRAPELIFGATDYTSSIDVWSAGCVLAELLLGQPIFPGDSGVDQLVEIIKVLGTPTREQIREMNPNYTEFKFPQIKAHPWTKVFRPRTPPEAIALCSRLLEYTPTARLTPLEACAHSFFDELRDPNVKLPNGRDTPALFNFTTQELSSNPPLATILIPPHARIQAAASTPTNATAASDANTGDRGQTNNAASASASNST

One may read the residual activity as the signal under treatment as a percentage of the control signal. In the case of `O=S(=O)(NCCNC/C=C/c1ccc(Br)cc1)c1cccc2cnccc12`, in [1], the residual activity came to 58%.
On to `O=C(Nc1nc2ccccc2n1CCN1CCOCC1)c1cccc([N+](=O)[O-])c1`, for which the results for the residual activity in experiment [1], in experiment [2] and in experiment [3] were 79%, 113% and 116%, respectively.
Turning to `CCCC(=O)Oc1ccc2[nH]c(C(=O)c3cc4ccccc4[nH]3)cc2c1`, the residual activity in experiment [1] amounted to 82%; in [3], 125%; in [4], 99%; in experiment [5], 95%; in experiment [6], 98%; in [7], 103%. Moreover, the residual activity is 102% in experiment [8], 100% in [9] and 93% in experiment [10].
Turning to `COc1ccc2c(c1)c(C1=C(c3c[nH]c4ccccc34)C(=O)NC1=O)cn2CCCN(C)C`, the residual activity in experiment [1] was 44%; in [2], 15%; in experiment [3], -1%; in experiment [4], 30%; in [5], 4%; in [7], 34%. Moreover, the residual activity in experiment [8] amounted to 57%; in experiment [9], 13%; in [10], 72%.
As to `O=C(O)/C=C/c1cc(Br)c(Br)c(Br)c1Br`, the residual activity in experiment [1] was 95%; in experiment [2], 93%; in experiment [3], 51%; in experiment [4], 125%; in experiment [5], 106%; in experiment [6] it was 93%. For the same compound, the residual activity in experiment [7] worked out at 53%; in experiment [8] it was 83%; in experiment [9], 27%; in experiment [10], 94%.
`Nc1ncnc2c1c(-c1ccc(Oc3ccccc3)cc1)cn2C1CCCC1`: the residual activity is 69% in experiment [1]; 104% in experiment [2]; 112% in [3]; 88% in [4]; 86% in experiment [6]; 98% in experiment [7]. Moreover, the residual activity turned out to be 96% in experiment [8], 75% in experiment [9] and 86% in [10].
As for `NC(=O)c1cccc(-c2cc(Nc3ccc(OC(F)(F)F)cc3)ncn2)c1`, the results for the residual activity in experiment [2], in [3] and in experiment [5] were 98%, 82% and 64%, respectively.
Consider `c1ccc(-c2cnc(Nc3ccc(OCCN4CCCC4)cc3)s2)cc1`, for which the residual activity came out at 109% in [2]; 133% in experiment [3]; 67% in [8]; 19% in experiment [9]; 78% in experiment [10].
For `O=C(Nc1ccc(Cl)cc1)c1ccccc1NCc1ccncc1`, the residual activity in [2] is 118%; in experiment [3] it was 130%.
Consider `O=c1cc(N2CCNCC2)oc2c(-c3ccccc3)cccc12`, for which the residual activity in [1] was determined as 84%; in experiment [4], 78%; in [5], 84%; in experiment [6] it was 101%; in experiment [7] it was 96%; in experiment [8] it was 97%. Further, the residual activity in experiment [9] and in experiment [10] was 90% each time.
Turning to `O=c1c(-c2ccc(F)cc2)c(-c2ccncc2)[nH]n1-c1ccc(Cl)cc1`, the residual activity in experiment [3] came to 69%; in [4] it was 102%; in experiment [5], 56%; in experiment [9] it was 99%.
Turning to `Cn1sc(=O)n(Cc2ccccc2)c1=O`, the values for the residual activity in [1], in experiment [8] and in experiment [9] were 77%, 94% and 94%, respectively.
On to `Nc1ncnc2[nH]nc(Nc3ccc(F)cc3)c12`, for which the residual activity in experiment [2] was found to be 98%; in experiment [3] it was 90%; in experiment [4], 100%; in experiment [5], 93%; in experiment [6], 108%; in experiment [7], 96%. The results for the residual activity in [8] and in [9] were 100% and 92%, respectively.
For the compound `N#Cc1c(NC(=O)c2cccc3ccccc23)sc2c1CCCC2`, the residual activity in experiment [2] is 84%; in experiment [3], 80%; in experiment [5] it was 100%; in experiment [10], 99%.
As for `O=C1C(Cl)=C(N2C(=O)CCC2=O)C(=O)c2ccccc21`, the residual activity was 90% in experiment [1]; 120% in experiment [4]; 93% in experiment [5]; 89% in experiment [7]; 102% in [8]; 92% in experiment [9]. Besides, the residual activity in experiment [10] worked out at 93%.
As to `CCOC(=O)c1c(C)[nH]c(/C=C2\C(=O)Nc3ccccc32)c1C`, the residual activity in [3] worked out at 129%; in experiment [4] it was 99%; in experiment [5] it was 80%.
Consider `O=S(=O)(c1cccc2cnccc12)N1CCCNCC1`, for which the residual activity in experiment [4] stood at 136%.
Regarding `COc1ccc(-c2cnc3c(-c4ccsc4)cnn3c2)cc1`, the residual activity in [4] came out at 87%; in experiment [5] it was 88%; in experiment [8], 93%; in experiment [9], 95%.
In the case of `N#C/C(=C1/Nc2ccccc2S1)c1ccnc(NCCc2cccnc2)n1`, the residual activity in experiment [2] was 1%; in experiment [3], -1%; in [4], 8%; in experiment [5] it was 1%; in [8] it was 47%; in experiment [9], 6%. Further, in [10], the residual activity amounted to 88%.
On to `NCCNc1ncc(C(N)=O)c(Nc2cccc(C(F)(F)F)c2)n1`, for which the residual activity in [5] came out at 26%.
Turning to `CC(C)N(CCC(=O)c1ccc2ccccc2c1)Cc1ccccc1`, the figures for the residual activity in [3] and in experiment [10] were 135% and 86%, respectively.
On to `CC(C)(C)c1nc2c3ccc(F)cc3c3c(=O)[nH]ccc3c2[nH]1`, for which the residual activity in experiment [7] was found to be 98%; in [8] it was 65%; in [9] it was 21%; in [10], 79%.
`Nc1nccc(-c2c(-c3ccc(F)cc3)ncn2C2CCNCC2)n1`: the residual activity was determined as 64% in experiment [5], 82% in experiment [7] and 62% in experiment [9].
`Nc1n[nH]c2nc3ccccc3nc12`: the residual activity in experiment [2] is 81%; in [3] it was 50%; in [4] it was 100%; in experiment [5] it was 80%; in experiment [7], 87%; in experiment [8], 98%. For the same compound, the residual activity in experiment [9] is 59%.
For `COc1ccc(CNC(=O)Nc2ncc([N+](=O)[O-])s2)cc1`, the residual activity in experiment [4] was 28%; in experiment [5], 14%.
For `COc1ccc(COc2ccc(Cc3cnc(N)nc3N)cc2OC)cc1`, the residual activity in experiment [2] was 120%; in [3], 119%; in experiment [5] it was 80%.
Turning to `CSc1nc(-c2ccc(F)cc2)c(-c2ccnc(NC(C)c3ccccc3)c2)[nH]1` (stereo unspecified), the residual activity in [3] worked out at 96%; in experiment [7], 97%; in [9], 86%.
For `O=C1Cc2c([nH]c3ccc(Br)cc23)-c2ccccc2N1`, the residual activity in experiment [4] worked out at 8%; in [5] it was 7%; in [7], 90%; in experiment [8] it was 98%; in experiment [9], 64%.
For `CCN(CC)CCNC(=O)c1c(C)[nH]c(/C=C2\C(=O)Nc3ccc(Cl)cc32)c1C`, the residual activity in [1] was found to be 9%; in experiment [6] it was 32%; in experiment [7] it was 4%; in experiment [8], 6%; in experiment [9] it was 1%; in experiment [10], 9%.
In the case of `NC(=O)c1ccc(-c2nc(-c3ccc4c(c3)OCCO4)c(-c3ccccn3)[nH]2)cc1`, the results for the residual activity in experiment [4] and in experiment [5] were 117% and 98%, respectively.
For `COc1cc2ncnc(Nc3cccc(Cl)c3)c2cc1OC`, the residual activity in [2] was 101%; in experiment [3], 121%; in [10], 110%.
Take `N#C/C(=C\c1ccc(O)c(O)c1)C(=O)NCc1ccccc1`: in [8], the residual activity was found to be 101%.
`O=C1Cc2c([nH]c3ccc([N+](=O)[O-])cc23)-c2ccccc2N1`: the residual activity in [2] was 1%; in [3], 2%; in experiment [4] it was -1%; in experiment [5], 3%; in experiment [6], 109%; in [7], 100%.
On to `COc1cc2nccc(Oc3ccc(NC(=O)Nc4cc(C)on4)c(Cl)c3)c2cc1OC`, for which the residual activity in [2] worked out at 107%; in experiment [3], 123%; in experiment [6], 96%; in [7], 106%.
As for `Fc1ccc(-c2nc3n(c2-c2ccncc2)CCS3)cc1`, the residual activity in experiment [2] was determined as 88%; in experiment [3], 88%; in experiment [9], 91%.
On to `COc1ccc(Cl)cc1NC(=O)Nc1cc(C)nc2ccccc12`, for which the residual activity in [1] turned out to be 88%; in experiment [6] it was 97%; in [8] it was 98%; in experiment [9], 87%; in [10] it was 99%.
For `O=C1NC(=O)C(c2cn(CCCO)c3ncccc23)=C1c1cnccn1`, the residual activity was found to be 6% in experiment [2]; 3% in experiment [3]; 34% in experiment [4]; 10% in experiment [5]; 93% in [6]; 93% in experiment [7]. Further, the residual activity in experiment [8] turned out to be 56%; in experiment [9] it was 52%.
For the compound `CCN1/C(=C/C(C)=O)Sc2ccc(OC)cc21`, the residual activity turned out to be 34% in experiment [3], 63% in [5] and 82% in experiment [10].
